Source: PubChem BioAssay
Several values for one entry are separate records, joined by “and”; a condition that tells them apart may be missing. Identical values can stand only once. Inconclusive results are not listed. A structure can be active in one record and inactive in another. Activity calls are given as the source filed them. Unless noted, how the calls were made is not given here. Where a SMILES comes first, the peptide text is derived from it. The star is where a group is joined. Cbz = O=C(OCc1ccccc1)*

Tests used:
[1] = viability loss in pontine glioma line – cell-based, SU-DIPG-XIII, MIPE4.0, CellTiter-Glo, qHTS, dose response (AID 1347061; cut-off not given, nearly all actives have AC50 up to about 37 µM;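 further: cells exposed to compound for 48 hours before readout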); settings: CellTiter-Glo ATP luminescence
[2] = chitosan synthesis blockers in C. neoformans – flow cytometry, Cibacron Brilliant Red staining (AID 1347148); settings: Cryptococcus neoformans chitosan, stronger effect = lower value; at 10 µM unless noted;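 further: compound exposure lasted three days at 37 degrees C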
[3] = P. berghei load reduction in hepatocytes – cell-based, HepG2, luciferase luminescence, HepG2 viability, primary screen (AID 624349; in the data active means parasite load remaining mostly below about 12%, no sharp cut-off; inactive means mostly above about 10%;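 further: 100% = mean of DMSO negative control wells on the same plate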); settings: P. berghei liver stage in HepG2, luciferase luminescence, concentration not given here; parasite load remaining: stronger effect = lower value; viability: measured here: HepG2 viability without parasites
[4] = liver-stage malaria parasite load reduction – cell-based, known kinase inhibitor set, luminescence, hepatoma host viability (AID 624392); settings: Plasmodium liver stage in hepatoma cells, luciferase luminescence, concentration not given here; liver cell % of control: measured here: host liver cell viability; parasite % of control: stronger effect = lower value;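 further: infected cells incubated roughly two days before readout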
[5] = galactose survival enhancers in mitochondrial complex I cybrids – cell-based, galactose medium, ATP luminescence, primary screen (AID 1645843;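 active means z-score of at least 1.8 in each of two replicates, scored against plate mean and spread of sample wells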;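 further: positive z means more ATP and so rescue of galactose-driven cybrid death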); settings: complex I mutant cybrid cells, 72 h, stronger effect = higher value
[6] = system: Hepatitis C virus NS3 helicase; experiment: blockers of NS3h binding to ssDNA – biochemical, fluorescence polarization, LOPAC1280 library, primary screen (AID 687035; in the data active means inhibition above about 37%); settings: Purified HCV NS3 helicase, Cy5-dT15 ssDNA binding fluorescence polarization; stronger effect = higher value; concentration not given here
[7] = compounds altering Cy5-DNA-NS3h complex signal – biochemical, LOPAC1280, artefact control for HCV NS3 helicase inhibitor project (AID 687037); settings: Cy5-DNA-NS3h complex fluorescence interference counterscreen
[8] = compounds altering viability of human ES cells (AID 493140); settings: human embryonic stem cell survival screen; stronger effect = higher value;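 further: cells exposed to compounds for four days before counting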
[9] = growth inhibition, single agents and combos, LFS_MB_1R, cell-based, cisplatin or BGB combos, synergistic combos for chromothripsis tumors (AID 1671452; in the data active means inhibition above about 80%;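 further: cells exposed for 96 hours before readout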); settings: LFS_MB_1R medulloblastoma cells, stronger effect = higher value
[10] = growth inhibition, single agents and combos, CRL2098, cell-based, BGB or cisplatin IC20 combos, synergistic combos for chromothripsis tumors (AID 1671454; in the data active means inhibition above about 80%;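 further: cells exposed for 96 h before readout; 0% = vehicle DMSO and 100% = killing by high DMSO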); settings: CRL2098 osteosarcoma cells, drug combinations, stronger effect = higher value
[11] = growth inhibition, single agents and combos, HD-MB03, cell-based, BGB or cisplatin IC20 combos, synergistic combos for chromothripsis tumors (AID 1671455; in the data active means inhibition above about 83%;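 further: 0% = vehicle DMSO and 100% = high DMSO as cytotoxic control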); settings: HD-MB03 medulloblastoma cells, stronger effect = higher value
[12] = growth inhibition, single agents and combos, UWB1.289, cell-based, BGB or cisplatin combos, synergistic combos for chromothripsis tumors (AID 1671456; in the data active means inhibition above about 80%;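 further: cells exposed to compound for four days; 0% = vehicle DMSO and 100% = killing by high DMSO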); settings: UWB1.289 ovarian carcinoma cells, stronger effect = higher value
[13] = growth inhibition, single agents and combos, LFS_MB_2R, cell-based, cisplatin combos, synergistic combos for chromothripsis tumors (AID 1671457; in the data active means inhibition above about 80%;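 further: cells exposed to compound for four days before readout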); settings: LFS_MB_2R medulloblastoma cells, stronger effect = higher value
[14] = UWB1.289_BRCA1 ovarian cancer growth, cell-based, BGB or cisplatin combinations (AID 1671459; in the data active means inhibition above about 80%); settings: UWB1.289 BRCA1 ovarian carcinoma, drug combinations, stronger effect = higher value
[15] = drug combination toxicity in non-malignant astrocytes – cell-based, BGB or cisplatin IC20 combos, cytotoxicity control for chromothriptic childhood tumor combination screen (AID 1671460; in the data active means inhibition above about 80%;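 further: cells exposed to compounds for 96 hours before viability readout; 0% = vehicle and 100% = killing control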); settings: Human astrocytes, viability inhibition, drug combinations, at 0.5 µM, stronger effect = higher value
[16] = blockers of cellular phospholipid synthesis – cell-based, LOPAC library, screen 4, primary screen (AID 1347384); settings: animal cells, phospholipid biosynthesis inhibition screen; at 10 µM
[17] = measured here: combination with BGB IC40, at 0.05 µM
[18] = measured here: combination with cisplatin, at 0.5 µM
[19] = measured here: combination with cisplatin, at 5 µM
[20] = measured here: combination with BGB at IC20, at 0.5 µM
[21] = measured here: combination with cisplatin at IC20, at 0.5 µM
[22] = measured here: combo with BGB at IC20, at 0.5 µM
[23] = measured here: combo with cisplatin at IC20, at 0.5 µM
[24] = measured here: inhibition with BGB combination, at 0.05 µM
[25] = measured here: inhibition with cisplatin combination, at 0.05 µM
[26] = BGB combination, concentration series, at 5 µM
[27] = cisplatin combination, concentration series, at 5 µM
[28] = measured here: combo with BGB IC20
[29] = measured here: combo with cisplatin IC20

Question: Which outcome [1] does the source give for `CN1CCN(CCOc2cc(OC3CCOCC3)c3c(Nc4c(Cl)ccc5c4OCO5)ncnc3c2)CC1` here?
Answer: inactive

Question: Which fold fluorescence [2] does the source give for `CC(C)C[C@@H](C=O)NC(=O)[C@H](CC(C)C)NC(=O)[C@H](CC(C)C)NC(=O)OCc1ccccc1` (Cbz-Leu-Leu-Leu-aldehyde) here?
Answer: 10.3 [at 105.1 µM] (inactive)

Question: Which AC50 [1] does the source give for `CC[C@H](C)n1cc(C)c2c(C(=O)NCc3c(C)cc(C)[nH]c3=O)cc(-c3ccc(N4CCNCC4)nc3)cc21` here?
Answer: 14.8 µM (active)

Question: For `C=C1C(=O)OC2/C=C(/C)CC/C=C(/C)CCC12` (configuration not stated), which outcome [1] is on record?
Answer: inactive

Question: With `Cc1c(NC(=O)OC[C@@H]2COCCN2)cn2ncnc(Nc3ccc4c(cnn4Cc4cccc(F)c4)c3)c12` as the compound, how does the outcome [1] read?
Answer: inactive

Question: With `CSc1cccc(Nc2ncc3cc(-c4c(Cl)cccc4Cl)c(=O)n(C)c3n2)c1` as the compound, how does the outcome [1] read?
Answer: inactive

Question: Which outcome [1] does the source give for `Clc1ccc(COC(Cn2ccnc2)c2ccc(Cl)cc2Cl)cc1` (configuration not stated) here?
Answer: inactive

Question: For `CC1=C(C(=O)Nc2cc3cn[nH]c3cc2F)C(c2ccc(Cl)cc2F)N=C(c2ccnc(Cl)c2)N1` (configuration not stated), which outcome [1] is on record?
Answer: inactive

Question: Which results are given for `CC(C)n1c(/C=C/[C@H](O)C[C@H](O)CC(=O)O)c(-c2ccc(F)cc2)c2ccccc21`?
Answer: parasite load remaining [3]: 134% (inactive); viability [3]: 92.6%; outcome [1]: inactive

Question: Which results are given for `CC(C)(C)c1nc2c3cc[nH]c(=O)c3c3cc(F)ccc3c2[nH]1`?
Answer: parasite load remaining [3]: 88% (inactive); viability [3]: 127%; liver cell % of control [4]: 205% and 286% and 305%; parasite % of control [4]: 128% (inactive) and 18.5% (inactive) and 5.35% (inactive); outcome [1]: inactive

Question: With `CC(C)=CC[C@@H](O)C1=CC(=O)c2c(O)ccc(O)c2C1=O` as the compound, how does the parasite load remaining [3] read?
Answer: 4.44% (active)

Question: And the viability [3]?
Answer: 99.5%

Question: And the z-score [5]?
Answer: -2.24 (inactive)

Question: With `COc1cc2nccc(Oc3ccc(NC(=O)NC4CC4)c(Cl)c3)c2cc1C(N)=O` as the compound, how does the liver cell % of control [4] read?
Answer: 83.2% and 92.7% and 92.2%

Question: What about the parasite % of control [4] of the same compound?
Answer: 3.46% (inactive) and 6.57% (inactive) and 21.7% (inactive)

Question: What does the source list for `CC(C)(C)c1cnc(CSc2cnc(NC(=O)C3CCNCC3)s2)o1`?
Answer: liver cell % of control [4]: 42.1% and 45.4% and 53.6%; parasite % of control [4]: 0.331% (inactive) and 0.54% (inactive) and 1.3% (active)

Question: For `Cc1[nH]c(/C=C2\C(=O)Nc3ccc(S(=O)(=O)N(C)c4cccc(Cl)c4)cc32)c(C)c1C(=O)N1CCN(C)CC1`, which parasite load remaining [3] is on record?
Answer: 38.5% (inactive)

Question: What about the viability [3] of the same compound?
Answer: 69.6%

Question: Which results are given for `O=C(Nc1cn[nH]c1-c1nc2ccc(CN3CCOCC3)cc2[nH]1)NC1CC1`?
Answer: liver cell % of control [4]: 44.3% and 46.2% and 49.7%; parasite % of control [4]: 0.367% (inactive) and 0.333% (inactive) and 0.278% (inactive)

Question: Which results are given for `O=C1NC(=O)/C(=C/c2ccc3c(c2)OC(F)(F)O3)S1`?
Answer: parasite load remaining [3]: 45.5% (inactive); viability [3]: 93.8%; inhibition [6]: -5% (inactive); fluorescence ratio (interference) [7]: 1 (inactive); z-score [5]: -0.34 (inactive)

Question: Which survival [8] does the source give for `CCCCC(C)(C)[C@H](O)/C=C/[C@H]1[C@H](O)CC(=O)[C@@H]1C/C=C\CCCC(=O)O` here?
Answer: 68.2 (inactive)

Question: With `Cc1[nH]c2ccccc2c1CCNCc1ccc(/C=C/C(=O)NO)cc1` as the compound, how does the inhibition ([9]; at 0.5 µM) read?
Answer: 93.3% (active) and 50.3% (inactive)

Question: And the inhibition [9, 17]?
Answer: 50.6% and -33.1%

Question: What about the inhibition [9, 18] of the same compound?
Answer: 94.8% and 59%

Question: What about the inhibition [9, 19] of the same compound?
Answer: 101% and 94.7%

Question: And the inhibition ([10]; at 0.5 µM)?
Answer: 96% (active) and 13.2% (inactive)

Question: And the inhibition [10, 20]?
Answer: 95% and 15.5%

Question: What about the inhibition [10, 21] of the same compound?
Answer: 96.9% and -1.5%

Question: What about the inhibition ([11]; at 0.5 µM) of the same compound?
Answer: 99.9% (active) and 93.8% (active)

Question: And the inhibition [11, 22]?
Answer: 99.8% and 96.6%

Question: What about the inhibition [11, 23] of the same compound?
Answer: 99.9% and 99.7%

Question: What about the inhibition ([12]; at 0.5 µM) of the same compound?
Answer: 82.2% (active) and 51.9% (inactive)

Question: What about the inhibition [12, 24] of the same compound?
Answer: 27.3% and -1.85%

Question: What about the inhibition [12, 25] of the same compound?
Answer: 42.8% and 21.6%

Question: What about the inhibition ([13]; at 0.5 µM) of the same compound?
Answer: 91.3% (active) and 29.2% (inactive)

Question: What about the inhibition [13, 18] of the same compound?
Answer: 101% and 47.2%

Question: What about the inhibition [13, 19] of the same compound?
Answer: 109% and 98.7%

Question: What about the inhibition [14, 26] of the same compound?
Answer: 121% and 109%

Question: And the inhibition ([14]; at 0.5 µM)?
Answer: 90.3% (active) and 56.4% (inactive)

Question: What about the inhibition [14, 27] of the same compound?
Answer: 127% and 128%

Question: And the inhibition [15]?
Answer: 101% (active) and 33.3% (inactive)

Question: What about the inhibition [15, 28] of the same compound?
Answer: 102% and 30.8%

Question: And the inhibition [15, 29]?
Answer: 99.8% and 22.1%

Question: For `Cn1c2ccccc2c2c3c(c4c5ccccc5n(CCC#N)c4c21)CNC3=O`, which parasite load remaining [3] is on record?
Answer: 110% (inactive)

Question: What about the viability [3] of the same compound?
Answer: 92.8%

Question: And the fold fluorescence [2]?
Answer: 3.75 [at 132.1 µM] (inactive)

Question: For `CC(C)c1nn(-c2c(Cl)cccc2Cl)c2nc(Cc3ccc(OCCO)cc3)[nH]c(=O)c12`, which parasite load remaining [3] is on record?
Answer: 77.3% (inactive)

Question: And the viability [3]?
Answer: 79.7%

Question: What does the source list for `CN(C)c1ccc(C(=O)NCCCCCCC(=O)NO)cc1`?
Answer: inhibition ([9]; at 0.5 µM): 32.4% (inactive); inhibition [9, 17]: -37.9%; inhibition [9, 18]: 63.6%; inhibition [9, 19]: 97.6%; inhibition ([10]; at 0.5 µM): -26.1% (inactive); inhibition [10, 20]: -83.1%; inhibition [10, 21]: 6.53%; inhibition ([11]; at 0.5 µM): 47.5% (inactive); inhibition [11, 22]: 38.6%; inhibition [11, 23]: 81.5%; inhibition ([12]; at 0.5 µM): 31% (inactive); inhibition [12, 24]: -11.2%; inhibition [12, 25]: 3.19%; inhibition ([13]; at 0.5 µM): 15.7% (inactive); inhibition [13, 18]: 37.8%; inhibition [13, 19]: 95.1%; inhibition [14, 26]: 88.6%; inhibition ([14]; at 0.5 µM): 35.3% (inactive); inhibition [14, 27]: 103%; inhibition [15]: 25.9% (inactive); inhibition [15, 28]: 24.7%; inhibition [15, 29]: 16.4%

Question: For `C=CC(=O)Nc1cc2c(Nc3ccc(F)c(Cl)c3)ncnc2cc1C#CC(C)(C)N1CCN(C)CC1`, which liver cell % of control [4] is on record?
Answer: 44% and 49.4% and 70.7%

Question: What about the parasite % of control [4] of the same compound?
Answer: 0.362% (inactive) and 1.83% (inactive) and 6.99% (inactive)

Question: For `O=C1NCCc2[nH]c(-c3ccncc3)cc21`, which parasite load remaining [3] is on record?
Answer: 110% (inactive)

Question: And the viability [3]?
Answer: 61.5%

Question: What about the outcome [16] of the same compound?
Answer: inactive
